Results as given in PubChem BioAssay AID504594 (Broad Institute, 2011).
Screen size: about 2,000 compounds; fewer than 10 were called active.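 The calls were made as follows: active = growth inhibition of at least 75% in every replicate, which also brings the mean inhibition to 75% or more; inconclusive = mean inhibition 75% or more but some replicate under 75%; inactive = the rest.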 The list is a sample of the results.

experiment: growth inhibition of PfHsp90-dependent yeast, primary screen, antimalarial PfHsp90 inhibitor project, S. cerevisiae, BacTiter-Glo luminescence (AID 504594);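 also: 0% = DMSO neutral control wells and 100% = 20 µM radicicol control wells; higher value means stronger growth inhibition because the sign is flipped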; conditions: S. cerevisiae expressing PfHsp90, BacTiter-Glo growth, 48 h; at 9.4 µM; active compounds read high

Growth inhibition, inactive:
COc1cc(C(=O)N/C(=C\c2cn(C)c3ccccc23)C(=O)NCCCO)cc(OC)c1OC 13.5%
COc1ccc(CC(=O)N2CC3(C)CC2CC(C)(C)C3)cc1OC (stereo not drawn) 12.2%
O=C1C=CC(=O)C(C2=C3C(=O)N(CCc4ccccc4)CC(=O)N3CCC2)=C1 0.713%
CN(C)CCOc1ccc(Cl)cc1C(C)(C)C -0.977%
Cc1ccc(CSCC(=O)N2CCCC2)cc1 -5.17%
COC(=O)c1cc(OC)c(OC)cc1NC(=O)CN1C(=O)c2ccccc2C1=O -14.3%
Cc1cc(=O)oc2cc(OC(C)C(=O)NCC3CCCO3)ccc12 (stereo not drawn) -2.4%
COc1c2occc2c(OC)c2c(=O)cc(C(F)(F)C(F)(F)F)oc12 -5.37%
COC(=O)CN1C(=S)N(c2ccc(F)cc2)C(=O)C1CC(=O)Nc1ccccc1 (stereo not drawn) 9.33%
CC(C)CN1CCN(Cc2ccc3ncccc3c2)CC1CCO (stereo not drawn) -15.2%
C/C(NC(=O)c1cccs1)=C1\C(=O)C[C@@H]2[C@H]1C2(C)C 1.59%
COc1c2c(nc3occc13)C(CC=C(C)C)(OC)C(O)CC2 (stereo not drawn) 3.58%
Cc1csc(-c2coc3cc(O)cc(C)c3c2=O)n1 23.5%
C#CCOc1ccc2c(C)cc(=O)oc2c1 -0.459%
CCc1cc2c(=O)c(-c3nc(C)cs3)c(CCCC(=O)O)oc2cc1O -4.53%
CC(C)CCNC(=O)[C@H](CC(C)C)NC(=O)[C@H]1O[C@@H]1C(=O)O -0.406%
O=Cc1ccc(N2CCCCC2)cc1 -3.18%
CC(=O)c1c(C)[nH]c(C(=O)OCc2ccccc2)c1C -16%
COC(=O)c1cc(-c2ccc(OC)c(OC)c2)on1 -8.12%
CN(Cc1c(C(=O)N(C)Cc2ccccc2)nc2ccccn12)CC1Cc2ccccc2O1 (stereo not drawn) 11.4%
CC(=O)Oc1ccc(C2OC(=O)c3ccccc3N2C(C)=O)cc1 (stereo not drawn) -6.47%
O=c1nc2cccc3c2=c(/c1=C(\O)c1ccccc1)c1ccccc1c3=O -23.6%
COc1ccc2[nH]c(=O)c(CNC3CCCCC3)cc2c1 -29%
COc1ccc2[nH]c3c(c2c1)CCn1c-3nc2ccccc2c1=O 0.118%
O=C(NCCc1nc2ccccc2[nH]1)c1cccc(Br)c1 2.71%
Cc1ccc(CN2CCN(Cc3cn[nH]c3C3CCCCC3)CC2CCO)cc1 (stereo not drawn) -25.7%
Cn1c(SCC(=O)c2ccccc2)nnc1-c1ccncc1 0.861%
COc1ccc(CNC(=O)C2CCCN2C)cc1OC (stereo not drawn) -16.4%
CC(=O)C1=C(O)C(=O)OC1c1ccc(C)cc1 (stereo not drawn) 14.7%
O=c1ccc2c(o1)/C(=C/C=C(Cl)Cl)CCC2 -2.29%
CC(=O)N1N=C(c2cccs2)CC1c1ccc(C)o1 (stereo not drawn) 15.9%
COc1cc(CNc2ccc(C)c(C)c2)cc(OC)c1OC 13.4%
CC(=O)N1CCn2c3c(c4cc(C)ccc42)CCCC31 (stereo not drawn) -11.1%
N/C(Cc1ccc(Cl)cc1Cl)=N\OC(=O)c1ccc(Br)o1 30.5%
O[C@H]1COC2C1OC[C@@H]2O (stereo partly drawn) -2.02%
O=C(Nc1ccc(F)c([N+](=O)[O-])c1)c1ccc2c(c1)OCCO2 -4.38%
Cc1cccc(Oc2coc3cc(OC(=O)c4cncc(Br)c4)ccc3c2=O)c1 -0.933%
CC(=O)NC(Cc1c[nH]c2ccccc12)C(=O)N/N=C/c1ccccc1 (stereo not drawn) 13.4%
COc1ccccc1OCC(=O)O -2.4%
CCOC(=O)NN1C(=O)c2ccccc2NC1c1ccc(OC)c(OC)c1 (stereo not drawn) -6.91%
CCOCCn1c(C(C)O)nc2ccccc21 (stereo not drawn) -8.58%
Fc1cccc(Cc2noc(CN3CCN(c4cnccn4)CC3)n2)c1 -2%
O=C(CC(NC(=O)OCc1ccccc1)C(=O)O)OCc1ccccc1 (stereo not drawn) 0.482%
CC(C)CN1CC(C(=O)O)CC1=O (stereo not drawn) -3.33%
COc1cc2c(cc1OC)C1(CCCC1)CNC2c1cccc([N+](=O)[O-])c1 (stereo not drawn) -7.37%
CC1(C)Cc2ccccc2C(C(Cc2ccccc2)C(N)=O)=N1 (stereo not drawn) -4.58%
CC(C)Cc1ccc(C(C)C(=O)Nc2ccc(O)cc2)cc1 (stereo not drawn) -4.11%
Clc1ccc2c(c1)[C@H]1OCC[C@H]1[C@@H](c1ccco1)N2 1.42%
COc1cccc(CC(=O)NCC2COc3ccccc3O2)c1OC (stereo not drawn) 12.9%
Cc1nc(N)sc1C(=O)N/N=C/c1ccco1 -1.68%
CC1(C)Oc2ccc(C#N)cc2[C@@H](N2CCCC2=O)[C@@H]1O 7.78%
CC(C)c1ccc(/C=C/C(=O)O)cc1 -10.9%
Cc1oc(/C=N/NC(=O)CC2(C)OCCO2)cc1Br -11.1%
COc1cccc(C2CCCN2Cc2nc(CCC(C)C)no2)c1 (stereo not drawn) 11.4%
Nc1cccc2c1nnn2C1OC(CO)C(O)C(O)C1O (stereo not drawn) -0.754%
CCc1nc2ccccc2n1Cc1ccc(OC)c(OC)c1 2.55%
CC12CC(c3ccccc3O1)C(C(=O)N1CCOCC1)C(=O)N2 (stereo not drawn) -11.3%
CC1(C)Cc2nc3sc4c(=O)n(CC(N)=O)cnc4c3cc2CO1 -2.88%
Cc1c2c(nc3c(C)cccc13)OC(C)C2 (stereo not drawn) 8.19%
O=CNC1CCCc2c1[nH]c1ccc(Cl)cc21 (stereo not drawn) -7.59%
COC1CCN(Cc2cn(Cc3ccccc3)nc2-c2cc3ccccc3o2)CC1 3.22%
COc1ccc2c(c1OC)C(=O)N1C2SC[C@H]1C(=O)NC1CC(C)(C)NC(C)(C)C1 (stereo partly drawn) 2.59%
Cc1ccc(Nc2ncccc2C(=O)O)cc1C -4.41%
